Binding signal data for 29 sequences are collected here from publication doi:10.1101/2024.03.05.583629.

For the experiment, the target named is pT7_6His-AlfaTag-HOXD13 (human, UniProt P35453 263-343). In words: PADIT-seq. The following applies: dsDNA, one strand shown.
Sequence of pT7_6His-AlfaTag-HOXD13 (P35453 263-343): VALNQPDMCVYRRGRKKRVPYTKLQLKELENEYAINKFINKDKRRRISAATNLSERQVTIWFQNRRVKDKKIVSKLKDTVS
As to “CTCGAGGATATCAAGATCTGGCCTCGGCCTTTTAATTGGAACCTCTAGCTAGCCGACTCACTATAGGGATAATCGCCCTGAGCAAAGACC”, the binding signal is 2.53 ± 0.0779 log2FC.

“CTCGAGGATATCAAGATCTGGCCTCGGCCGAATAAAAGGAACCTCTAGCTAGCCGACTCACTATAGGGATAATCGCCCTGAGCAAAGACC” displayed a binding signal of 1.27 ± 0.0923 log2FC.

“CTCGAGGATATCAAGATCTGGCCTCGGCATTTTAACAGGAACCTCTAGCTAGCCGACTCACTATAGGGATAATCGCCCTGAGCAAAGACC”: the binding signal is 2.07 ± 0.0923 log2FC.

Take “CTCGAGGATATCAAGATCTGGCCTCGGCTTTTTATTAGGAACCTCTAGCTAGCCGACTCACTATAGGGATAATCGCCCTGAGCAAAGACC”: the binding signal was found to be 3.3 ± 0.0796 log2FC.

Take “CTCGAGGATATCAAGATCTGGCCTCGGCGAGTTAAAAGGAACCTCTAGCTAGCCGACTCACTATAGGGATAATCGCCCTGAGCAAAGACC”: the binding signal worked out at 0.985 ± 0.0828 log2FC.

Regarding “CTCGAGGATATCAAGATCTGGCCTCGGCGTTTTAGTCGGAACCTCTAGCTAGCCGACTCACTATAGGGATAATCGCCCTGAGCAAAGACC”, the binding signal is -0.506 ± 0.12 log2FC.

“CTCGAGGATATCAAGATCTGGCCTCGGCATTTTAAACGGAACCTCTAGCTAGCCGACTCACTATAGGGATAATCGCCCTGAGCAAAGACC” showed a binding signal of 1.29 ± 0.0911 log2FC.

As for “CTCGAGGATATCAAGATCTGGCCTCGGCGCTTTAAAAGGAACCTCTAGCTAGCCGACTCACTATAGGGATAATCGCCCTGAGCAAAGACC”, the binding signal amounted to 1.94 ± 0.0663 log2FC.

“CTCGAGGATATCAAGATCTGGCCTCGGCGCCTTAAAAGGAACCTCTAGCTAGCCGACTCACTATAGGGATAATCGCCCTGAGCAAAGACC” registered a binding signal of 0.578 ± 0.0742 log2FC.

“CTCGAGGATATCAAGATCTGGCCTCGGCTACTGGGCGGGAACCTCTAGCTAGCCGACTCACTATAGGGATAATCGCCCTGAGCAAAGACC” returned a binding signal of -1.09 ± 0.112 log2FC.

“CTCGAGGATATCAAGATCTGGCCTCGGCATTTTAGTTGGAACCTCTAGCTAGCCGACTCACTATAGGGATAATCGCCCTGAGCAAAGACC”: the binding signal is 0.276 ± 0.112 log2FC.

As for “CTCGAGGATATCAAGATCTGGCCTCGGCGTGCTAAAAGGAACCTCTAGCTAGCCGACTCACTATAGGGATAATCGCCCTGAGCAAAGACC”, the binding signal was -0.142 ± 0.0902 log2FC.

For “CTCGAGGATATCAAGATCTGGCCTCGGCGTATTAAAAGGAACCTCTAGCTAGCCGACTCACTATAGGGATAATCGCCCTGAGCAAAGACC”, the binding signal was determined as 2.14 ± 0.0726 log2FC.

In turn, “CTCGAGGATATCAAGATCTGGCCTCGGCCTCTTAAAAGGAACCTCTAGCTAGCCGACTCACTATAGGGATAATCGCCCTGAGCAAAGACC” showed a binding signal of 2.2 ± 0.0925 log2FC.

In the case of “CTCGAGGATATCAAGATCTGGCCTCGGCAGGGTAAAAGGAACCTCTAGCTAGCCGACTCACTATAGGGATAATCGCCCTGAGCAAAGACC”, the binding signal was -0.13 ± 0.081 log2FC.

The sequence “CTCGAGGATATCAAGATCTGGCCTCGGCATTTTATTTGGAACCTCTAGCTAGCCGACTCACTATAGGGATAATCGCCCTGAGCAAAGACC” displayed a binding signal of 2.85 ± 0.07 log2FC.

The sequence “CTCGAGGATATCAAGATCTGGCCTCGGCATTTTAAGCGGAACCTCTAGCTAGCCGACTCACTATAGGGATAATCGCCCTGAGCAAAGACC” showed a binding signal of 0.548 ± 0.1 log2FC.

Consider “CTCGAGGATATCAAGATCTGGCCTCGGCGTCTTAAAAGGAACCTCTAGCTAGCCGACTCACTATAGGGATAATCGCCCTGAGCAAAGACC”, for which the binding signal is 1.44 ± 0.067 log2FC.

“CTCGAGGATATCAAGATCTGGCCTCGGCATACTAAAAGGAACCTCTAGCTAGCCGACTCACTATAGGGATAATCGCCCTGAGCAAAGACC” returned a binding signal of 0.619 ± 0.0967 log2FC.

In the case of “CTCGAGGATATCAAGATCTGGCCTCGGCGGTATAAAAGGAACCTCTAGCTAGCCGACTCACTATAGGGATAATCGCCCTGAGCAAAGACC”, the binding signal came to 1.44 ± 0.072 log2FC.

For the sequence “CTCGAGGATATCAAGATCTGGCCTCGGCCTTTTACAAGGAACCTCTAGCTAGCCGACTCACTATAGGGATAATCGCCCTGAGCAAAGACC”, the binding signal amounted to 3.37 ± 0.074 log2FC.

“CTCGAGGATATCAAGATCTGGCCTCGGCATGCTAAAAGGAACCTCTAGCTAGCCGACTCACTATAGGGATAATCGCCCTGAGCAAAGACC” showed a binding signal of 0.0523 ± 0.0889 log2FC.

The sequence “CTCGAGGATATCAAGATCTGGCCTCGGCACTCTAAAAGGAACCTCTAGCTAGCCGACTCACTATAGGGATAATCGCCCTGAGCAAAGACC” yielded a binding signal of 0.139 ± 0.11 log2FC.

The sequence “CTCGAGGATATCAAGATCTGGCCTCGGCTTTTTAAAGGGAACCTCTAGCTAGCCGACTCACTATAGGGATAATCGCCCTGAGCAAAGACC” displayed a binding signal of 2.54 ± 0.0796 log2FC.

Consider “CTCGAGGATATCAAGATCTGGCCTCGGCATTTTAGGTGGAACCTCTAGCTAGCCGACTCACTATAGGGATAATCGCCCTGAGCAAAGACC”, for which the binding signal came to 0.159 ± 0.111 log2FC.

Take “CTCGAGGATATCAAGATCTGGCCTCGGCGAAATAAAAGGAACCTCTAGCTAGCCGACTCACTATAGGGATAATCGCCCTGAGCAAAGACC”: the binding signal turned out to be 1.47 ± 0.0776 log2FC.

In turn, “CTCGAGGATATCAAGATCTGGCCTCGGCTGGATAAAAGGAACCTCTAGCTAGCCGACTCACTATAGGGATAATCGCCCTGAGCAAAGACC” gave a binding signal of -0.165 ± 0.087 log2FC.

For the sequence “CTCGAGGATATCAAGATCTGGCCTCGGCGTTTTAGATGGAACCTCTAGCTAGCCGACTCACTATAGGGATAATCGCCCTGAGCAAAGACC”, the binding signal was determined as 0.145 ± 0.106 log2FC.

As to “CTCGAGGATATCAAGATCTGGCCTCGGCTGTCTAAAAGGAACCTCTAGCTAGCCGACTCACTATAGGGATAATCGCCCTGAGCAAAGACC”, the binding signal is -0.572 ± 0.102 log2FC.
